Calls of active or inactive are those of the source.

We go through six compounds from PubChem BioAssay.

The subject of experiment [1] is Plasmodium falciparum Sir2 (PF13_0152, Sir2A). Briefly: pfSir2 binders on small-molecule microarrays, primary screen, biochemical, small-molecule microarray, 635 nm fluorescence (AID 1098).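 Also: score merges spot fluorescence intensity with its signal-to-noise ratio.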 The note with it: small-molecule microarray binding, fluorescence 635 nm; higher = more signal.
A short description of experiment [2]: small-molecule microarray binders of probe aDKK1, primary screen, biochemical, biotinylated probe, 635/667 nm fluorescence (AID 1099).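 Also: score merges 667nm spot fluorescence with signal to noise across triplicate slides.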 The settings on record: higher = more signal.
Experiment [3] is described as follows: small-molecule microarray binders of probe aCHRDL2, primary screen, biochemical, biotinylated probe, 635/667 nm fluorescence (AID 1100). The settings on record: higher = more signal.
A short description of experiment [4]: splicing luciferase reporter signal modulators, primary screen, spliceosome inhibition project, cell-based, HEK293, splice +/- reporter (AID 1101).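 Also: HEK293 cells carrying a splicing-competent luciferase reporter gene; test concentration not given here.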 The settings on record: luminescence, 24 h, higher = more signal, called active from +8 up or from −8 down.
Experiment [5] addresses Fibroblast growth factor 10 (Homo sapiens) (UniProt O15520). Kind of experiment: FGF10 binders on small-molecule microarrays, primary screen, biochemical, small-molecule microarray, 635 nm fluorescence (AID 1102). The note with it: FGF10 binding, fluorescence 635 nm, higher = more signal.
Experiment [6] deals with glycogen synthase kinase-3 (GSK3A per assay name; protocol says GSK3B). Kind of experiment: GSK3 binders on small-molecule microarrays, primary screen, biochemical, small-molecule microarray, 635 nm fluorescence, GSK3A (AID 1103). Also: the record names both GSK3A and GSK3B. The settings on record: small-molecule microarray binding, fluorescence 635 nm; higher = more signal.
Experiment [7] deals with Epidermal growth factor receptor (Homo sapiens) (UniProt P00533). Kind of experiment: EGFR binders on small-molecule microarrays, primary screen, biochemical, small-molecule microarray, 635 nm fluorescence (AID 1104).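 Also: score merges 667 nm emission intensity with spot signal to noise over triplicate slides.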 The note with it: EGFR binding, higher = more signal.
Chain of Epidermal growth factor receptor (Homo sapiens) (P00533 whole entry, looked up): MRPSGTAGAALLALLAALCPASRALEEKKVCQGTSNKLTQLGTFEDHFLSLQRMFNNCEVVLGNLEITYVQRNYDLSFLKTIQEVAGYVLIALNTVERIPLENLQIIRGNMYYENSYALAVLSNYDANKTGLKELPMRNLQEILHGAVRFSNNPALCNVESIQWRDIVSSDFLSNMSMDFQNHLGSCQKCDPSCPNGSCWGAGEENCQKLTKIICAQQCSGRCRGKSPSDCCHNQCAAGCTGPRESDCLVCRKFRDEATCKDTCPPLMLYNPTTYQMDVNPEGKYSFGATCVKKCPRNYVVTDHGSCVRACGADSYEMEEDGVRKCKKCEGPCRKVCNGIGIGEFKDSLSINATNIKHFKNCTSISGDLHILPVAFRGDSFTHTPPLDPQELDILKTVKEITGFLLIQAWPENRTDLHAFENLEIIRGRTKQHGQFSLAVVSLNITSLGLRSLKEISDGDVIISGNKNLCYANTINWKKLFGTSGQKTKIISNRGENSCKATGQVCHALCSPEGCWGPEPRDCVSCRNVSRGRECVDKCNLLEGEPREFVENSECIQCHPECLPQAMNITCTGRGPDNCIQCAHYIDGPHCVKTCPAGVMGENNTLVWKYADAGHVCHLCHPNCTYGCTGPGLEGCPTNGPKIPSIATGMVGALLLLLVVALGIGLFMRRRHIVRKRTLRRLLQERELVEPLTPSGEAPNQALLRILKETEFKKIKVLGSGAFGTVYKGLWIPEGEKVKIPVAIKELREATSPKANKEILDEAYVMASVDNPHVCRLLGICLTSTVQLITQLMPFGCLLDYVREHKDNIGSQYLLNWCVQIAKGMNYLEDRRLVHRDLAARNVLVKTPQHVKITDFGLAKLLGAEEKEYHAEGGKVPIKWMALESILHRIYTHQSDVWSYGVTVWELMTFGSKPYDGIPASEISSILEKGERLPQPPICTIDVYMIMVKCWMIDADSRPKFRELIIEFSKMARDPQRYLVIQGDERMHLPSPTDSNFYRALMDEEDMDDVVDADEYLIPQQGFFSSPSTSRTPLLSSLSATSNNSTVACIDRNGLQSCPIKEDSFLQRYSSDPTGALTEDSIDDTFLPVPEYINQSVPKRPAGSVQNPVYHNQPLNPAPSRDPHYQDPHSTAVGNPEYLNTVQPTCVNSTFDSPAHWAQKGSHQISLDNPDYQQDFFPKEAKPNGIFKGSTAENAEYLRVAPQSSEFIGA
The target of experiment [8] is Follistatin-related protein 3 (Homo sapiens) (UniProt O95633). Kind of experiment: FSTL3 binders on small-molecule microarrays, primary screen, biochemical, small-molecule microarray, 635 nm fluorescence (AID 1105).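 Also: score merges emission near 667 nm and signal to noise per printed spot across three slides.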 The note with it: FSTL3 binding, higher = more signal.
Chain of Follistatin-related protein 3 (Homo sapiens) (O95633 whole entry, looked up): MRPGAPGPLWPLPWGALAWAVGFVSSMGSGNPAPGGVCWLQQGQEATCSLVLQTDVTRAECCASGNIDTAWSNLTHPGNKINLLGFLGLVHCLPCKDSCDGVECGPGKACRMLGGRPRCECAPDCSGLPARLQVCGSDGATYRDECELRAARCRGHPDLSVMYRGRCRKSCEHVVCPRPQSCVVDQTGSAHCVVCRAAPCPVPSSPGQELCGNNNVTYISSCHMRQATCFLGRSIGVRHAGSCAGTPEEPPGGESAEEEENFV
Experiment [9] addresses Dickkopf-related protein 1 (Homo sapiens) (UniProt O94907). Kind of experiment: DKK1 binders on small-molecule microarrays, primary screen, biochemical, small-molecule microarray, 635 nm fluorescence scan (AID 1106).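 Also: score merges emission near 667 nm with signal to noise over three replicate slides.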 The note with it: DKK1 binding, higher = more signal.
In experiment [10] the test system is Inhibin beta A chain (activin A). Briefly: INHBA (activin A) binders on microarrays, primary screen, biochemical, small-molecule microarray, 635 nm fluorescence scan (AID 1107).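 Also: mouse activin A protein probed at 4.33 µg/mL on printed slides; score merges bound-protein fluorescence near 667 nm with spot signal-to-noise.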 The settings on record: small-molecule microarray binding, higher = more signal.
Experiment [11] deals with Human papillomavirus type 1a protein E7 (residues 44-93). Kind of experiment: HPV1a E7 fragment binders on microarrays, primary screen, biochemical, small-molecule microarray, residues 44-93, 635 nm fluorescence (AID 1108).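 Also: E7 fragment applied at 1 µg/mL in TBST for 1 h at 4 C; score combines spot fluorescence with its signal to noise ratio.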 The settings on record: small-molecule microarray binding, fluorescence 635 nm; higher = more signal.
A short description of experiment [12]: modulators of HCV replicon luciferase signal, primary screen, HCV replication inhibitor project, Huh7 cells, luciferase reporter (AID 1109).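 Also: huh7 hepatoma cells harbouring a luciferase neomycin HCV replicon reporter; luciferase luminescence as measure of HCV replicon replication; test concentration not given here.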 The settings on record: 48 h, higher = more signal. (In general: A replicon is a self-replicating genome or part of one, used to study replication in cells.)
Experiment [13] has as its target Left-right determination factor 2 (Homo sapiens) (UniProt O00292). Briefly: LEFTY2 binders on small-molecule microarrays, primary screen, biochemical, small-molecule microarray, 635 nm fluorescence scan (AID 1110). The settings on record: LEFTY2 binding, higher = more signal.
The target in experiment [14] is Calmodulin-1 (Homo sapiens) (UniProt P0DP23). Briefly: CALM1 binders on microarrays, EGTA buffer, profiling panel, biochemical, small-molecule microarray, Cy5-labelled CALM1 (AID 1111).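 Also: labelled calmodulin applied in Tris saline Tween buffer holding calcium plus EGTA and DTT.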 The settings on record: Cy5-CALM1 binding fluorescence, higher = more signal.
Experiment [15] shares this target. Briefly: calcium-bound CALM1 binders on microarrays, profiling panel, artefact control for SMM control-protein annotation, biochemical, small-molecule microarray, Cy5-labelled CALM1, plus calcium (AID 1112).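 Also: score merges spot fluorescence with signal to noise from triplicate slides.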 The settings on record: Cy5-CALM1 binding fluorescence, higher = more signal.
Experiment [16] in a line: small-molecule microarray binders of probe aWnt5a, primary screen, biochemical, biotinylated probe, 635/667 nm fluorescence (AID 1113).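 Also: score merges 667 nm fluorescence intensity with signal-to-noise per printed feature.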 The note with it: higher = more signal.
Experiment [17] is described as follows: small-molecule microarray binders of probe aShh, primary screen, biochemical, biotinylated probe, 635/667 nm fluorescence (AID 1114).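 Also: probe is biotin-labelled aShh protein from a stem cell growth factor screen; measures binding of labelled protein to compounds printed on the slide; score merges feature fluorescence at 667 nm with signal-to-noise.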 The note with it: higher = more signal.
The nature of experiment [18]: small-molecule microarray binders of probe aNog, primary screen, biochemical, biotinylated probe, 635/667 nm fluorescence (AID 1115).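 Also: probe is biotinylated aNog protein used at 0.15 µg/mL for 1 h at 4 C; z-score combines 667 nm fluorescence of each spot with its signal to noise.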 The settings on record: higher = more signal.
The target of experiment [19] is Torsin-1A-interacting protein 1 (Homo sapiens) (UniProt Q5JTV8). Briefly: LAP1 binders from COS7 cell lysate, primary screen, small-molecule microarray, 635/667 nm fluorescence (AID 1116). The settings on record: COS7-hLAP1 lysate binding, 635 nm fluorescence, higher = more signal.
Chain of Torsin-1A-interacting protein 1 (Homo sapiens) (Q5JTV8 whole entry, looked up): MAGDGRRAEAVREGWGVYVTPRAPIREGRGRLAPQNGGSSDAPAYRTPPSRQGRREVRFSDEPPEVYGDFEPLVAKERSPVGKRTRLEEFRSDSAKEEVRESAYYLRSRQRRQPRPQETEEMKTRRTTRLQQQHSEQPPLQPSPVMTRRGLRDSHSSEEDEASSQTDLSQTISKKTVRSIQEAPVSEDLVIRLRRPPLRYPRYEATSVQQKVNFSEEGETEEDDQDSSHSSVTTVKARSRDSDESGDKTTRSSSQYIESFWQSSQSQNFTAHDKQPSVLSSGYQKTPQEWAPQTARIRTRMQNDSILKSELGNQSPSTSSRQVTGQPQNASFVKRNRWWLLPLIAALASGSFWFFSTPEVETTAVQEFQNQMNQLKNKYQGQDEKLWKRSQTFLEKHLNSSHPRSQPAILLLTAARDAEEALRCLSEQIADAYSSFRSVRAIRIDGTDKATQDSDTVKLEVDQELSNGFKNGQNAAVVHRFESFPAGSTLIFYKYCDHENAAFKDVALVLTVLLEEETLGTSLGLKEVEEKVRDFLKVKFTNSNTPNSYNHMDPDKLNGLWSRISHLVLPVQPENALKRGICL
The target of experiment [20] is Alpha-bungarotoxin (Bungarus multicinctus) (UniProt P60615). Briefly: alpha-bungarotoxin binders on microarray, profiling panel, artefact control for SMM control protein annotation, biochemical, small-molecule microarray, Alexa647 label, 635/667 nm fluorescence (AID 1117). The settings on record: alpha-BTX-A647 binding fluorescence, higher = more signal.
Chain of Alpha-bungarotoxin (Bungarus multicinctus) (P60615 whole entry, looked up): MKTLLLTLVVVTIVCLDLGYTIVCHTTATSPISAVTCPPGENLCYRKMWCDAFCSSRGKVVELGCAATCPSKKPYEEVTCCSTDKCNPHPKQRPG

Chain of Dickkopf-related protein 1 (Homo sapiens) (O94907 whole entry, looked up): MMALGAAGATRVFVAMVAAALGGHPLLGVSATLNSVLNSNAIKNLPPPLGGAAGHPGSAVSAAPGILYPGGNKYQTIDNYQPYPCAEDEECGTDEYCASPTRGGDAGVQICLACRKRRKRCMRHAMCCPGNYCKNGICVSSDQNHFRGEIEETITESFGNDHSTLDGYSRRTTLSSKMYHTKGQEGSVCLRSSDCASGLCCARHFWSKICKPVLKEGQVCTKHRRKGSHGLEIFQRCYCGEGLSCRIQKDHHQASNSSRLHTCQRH
Chain of Left-right determination factor 2 (Homo sapiens) (O00292 whole entry, looked up): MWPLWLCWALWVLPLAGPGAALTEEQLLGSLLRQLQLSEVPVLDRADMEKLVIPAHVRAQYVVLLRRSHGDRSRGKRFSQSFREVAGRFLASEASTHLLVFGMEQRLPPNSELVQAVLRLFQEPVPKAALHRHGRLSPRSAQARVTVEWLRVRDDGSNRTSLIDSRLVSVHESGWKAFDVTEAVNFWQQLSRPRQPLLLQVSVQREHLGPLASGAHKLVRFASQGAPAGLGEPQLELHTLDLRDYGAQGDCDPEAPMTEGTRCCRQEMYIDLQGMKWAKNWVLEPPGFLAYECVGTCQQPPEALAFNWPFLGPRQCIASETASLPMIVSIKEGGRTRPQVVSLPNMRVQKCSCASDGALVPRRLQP
Chain of Fibroblast growth factor 10 (Homo sapiens) (O15520 whole entry, looked up): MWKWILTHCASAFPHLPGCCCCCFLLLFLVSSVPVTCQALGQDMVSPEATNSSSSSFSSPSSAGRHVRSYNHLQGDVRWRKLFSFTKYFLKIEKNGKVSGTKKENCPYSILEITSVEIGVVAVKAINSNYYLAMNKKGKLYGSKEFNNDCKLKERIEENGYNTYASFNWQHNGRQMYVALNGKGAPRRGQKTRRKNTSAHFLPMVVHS

In the case of `CCN(CC)c1ccc(N2CC=CC34O[C@@H]5C=CCCOC(=O)C5[C@H]3C(=O)N(CCCCCO)[C@@H]4C2=O)cc1` (stereo not given in full), the composite z-score was -0.144 in [1]; -0.0409 in experiment [2]; 0.0109 in [3]; -0.292 in [5]; -0.139 in [6]; -0.76 in experiment [7]. For the same compound, the composite z-score is -0.339 in experiment [8]; -0.182 in [9]; 1.52 in [10]; -0.668 in [11]; -0.48 in experiment [13]; -1.15 in experiment [14]. For the same compound, the composite z-score is -1.45 in [15]; -0.0721 in experiment [16]; 0.0756 in experiment [17]; -0.025 in experiment [18]; 1.04 in experiment [19]; -0.66 in experiment [20]. The z-score in [4] was -0.779 (inactive); in [12] it was 0.348.

In the case of `CC(C)NC(=O)[C@@H]1c2ccccc2C(=O)N(Cc2ccccc2)[C@H]1c1ccc(CO)cc1`, the composite z-score was 1.62 in experiment [1]; 0.652 in [2]; 1.11 in [3]; 0.462 in experiment [5]; 0.263 in [6]; -1.41 in [7]. The composite z-score in experiment [8] was -0.942; in experiment [9], -1.05; in experiment [10], -0.212; in experiment [11], -1.8; in [13], -1.06; in experiment [14], -0.472. The composite z-score in [15] was 0.477; in experiment [16] it was 0.115; in experiment [17] it was -0.214; in experiment [18] it was -0.647; in experiment [19], 1.57; in experiment [20], 0.181. In addition, the z-score in experiment [4] was 0.00875 (inactive); in experiment [12], -0.777.

In the case of `CCOC(=O)C[C@H]1[C@H](OC(=O)c2ccc(-c3ccccc3)cc2)[C@@H](NC(=O)c2ccc(-c3ccccc3)cc2)c2cc(OCCCO)ccc2N1C(=O)Cc1ccc(OC)cc1`, the composite z-score in [1] is -0.253; in [2] it was -0.0067; in [3], 0.45; in experiment [5], 0.256; in [6] it was -0.194; in experiment [7], -0.0509. For the same compound, the composite z-score was -0.0478 in experiment [8]; 0.0032 in experiment [9]; 0.638 in experiment [10]; 0.629 in experiment [11]; -0.186 in [13]; 0.382 in experiment [14]. For the same compound, the composite z-score is -0.971 in experiment [15]; -0.0765 in [16]; -0.366 in experiment [17]; -0.456 in [18]; 0.575 in [19]; 0.0738 in experiment [20]. The values for the z-score in [4] and in [12] were 0.101 (inactive) and -1.27, respectively.

`CCCCC=C[C@@H](NC(=O)c1ccc(C(=O)OC)cc1)c1ccccc1`: the composite z-score in [1] was 0.741; in experiment [2] it was -0.095; in experiment [3], 0.613; in experiment [5] it was 0.335; in experiment [6], 0.804; in experiment [7], 0.239. In addition, the composite z-score turned out to be 0.279 in [8]; 0.393 in experiment [9]; 0.629 in experiment [10]; 1.1 in experiment [11]; 0.107 in experiment [13]; 0.168 in experiment [14]. Besides, the composite z-score in experiment [15] is -0.128; in [16], -0.15; in experiment [17] it was 0.0711; in experiment [18] it was 0.122; in [19] it was 0.0279; in experiment [20] it was 0.926. Further, the z-score in [4] was -3.67 (inactive); in experiment [12], -1.36.

For the compound `CC(C)C[C@@H]1NC(=O)[C@H]2C[C@@H](C(=O)NCCCCCNC(=O)CS)[C@@H](c3cccc(OCCO)c3)N2C1=O`, the composite z-score was 1.52 in experiment [1]; -0.0356 in experiment [2]; -0.003 in experiment [3]; 1.03 in experiment [5]; 1.32 in experiment [6]; 1.08 in [7]. For the same compound, the composite z-score in experiment [8] stood at 1.36; in [9] it was 1.44; in experiment [10], 1.25; in [11] it was 1.38; in experiment [13], 1.25; in experiment [14] it was 0.193. Further, the composite z-score was -0.364 in [15]; -0.194 in experiment [16]; -0.358 in experiment [17]; -0.0428 in [18]; 0.698 in experiment [19]; 0.812 in [20]. Further, the z-score in [4] was 0.684 (inactive); in experiment [12], -0.265.

As for `CCOC(=O)C1=CCC(C(C)(C)C)N(S(=O)(=O)c2ccc(C)cc2)C1` (stereo not given), the composite z-score came out at 0.939 in experiment [1]; 0.368 in [2]; 0.108 in experiment [3]; 1.48 in [5]; 0.347 in experiment [6]; 1.15 in experiment [7]. Besides, the composite z-score in experiment [8] was 1.43; in [9], 1.44; in experiment [10], 0.136; in experiment [11], 1.46; in [13] it was 1.37; in experiment [14], 0.898. Also, the composite z-score in experiment [15] is 0.197; in [16], 0.0561; in [17] it was -0.532; in [18], 0.562; in experiment [19], 0.944; in experiment [20] it was 1.5. Besides, the z-score in experiment [4] is -0.0514 (inactive); in experiment [12] it was -2.59.
